Inconclusive results are not listed. Unmarked numbers belong to inactive results. Activity calls are given as the source filed them. Calls come from the whole dose curve; as a rule, active = well fitted inhibition curve with a large enough effect; inconclusive = small, poorly fitted or top-dose-only effect; inactive = no such curve, though single readings can be large or run the other way.
The compounds below were run against Retinaldehyde dehydrogenase 3 (Homo sapiens) (UniProt P47895) (assay: qHTS for Inhibitors of the Aldehyde Dehydrogenase Family (ALDH1A3) Primary screen (AID 2061315;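 for activity change, negative = inhibition: plate controls were DMSO vehicle for no effect and reference inhibitor for full effect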)). Settings: ALDH inhibition qHTS; series mostly up to 56 µM; activity change, negative = inhibition: at the top concentration.
Potency is the fitted concentration of half-maximal effect.

| Compound | activity change, negative = inhibition | Potency |
| --- | --- | --- |
| C/C1=C\CCC(C)CCO[C@@H]2O[C@H](CO[C@@H]3OC[C@H](O)[C@H](O)[C@H]3OC1=O)[C@@H](O)[C@H](O)[C@H]2O (stereo not given in full) | -3.21% [at 28 µM] | – |
| COC1OC(OC)C(O)(CCC2(C)C(C)CCC3(C)C2CC(O)C(O)C32CO2)C1O (stereo not given) | -14.7% [at 28 µM] | – |
| C[C@]12C[C@@H](O)[C@@H]3C[C@@]1(O[C@@H]1O[C@H](CO)[C@@H](O)[C@H](O)[C@H]1O)[C@]3(COC(=O)c1ccccc1)C(=O)O2 | 18.7% [at 28 µM] | – |
| CC1(C)CCC[C@]2(C)C1CC=C(CO)[C@H]2CC/C(=C/CO)CO (stereo not given in full) | 4.82% | – |
| CC(C)=CCCC1(C)C=Cc2c(c(C)cc3c2[nH]c2ccccc23)O1 (stereo not given) | -10.7% | – |
| C=C1C(=O)O[C@@H]2C[C@@]3(C)C[C@@H](O)C[C@H](C)C3=C[C@H]12 | 2.95% | – |
| CC(C)(C)c1cc(CN2CCN(CC(O)c3ccc(Cl)cc3)CC2)cc(C(C)(C)C)c1O (stereo not given) | -19.3% | – |
| CCN(CC)CCCCCCNc1cc(OC)cc2c(C)ccnc12 | – | 2510 nM (active) |
| O=C(O)[C@H]1CCCC[C@H]1C(=O)N1CCc2ccccc2[C@H]1CN1C(=O)c2ccccc2C1=O | 6.63% | – |
| Cc1ccc2c(c1)c1c(n2CCc2ccc(C)nc2)CCN(C)C1 | – | inactive |
| COc1ccc2nc(S(=O)(=O)Cc3ncc(C)c(OC)c3C)[nH]c2c1 | -1.22% | – |
| CO[C@@H]1[C@]2(O)C(=O)N3/C=C\C(C)(C)c4[nH]c5ccccc5c4/C=C\3C(=O)N2[C@]23[C@H](CO)C(C)(C)N2c2ccccc2[C@]13O | -3.47% [at 28 µM] | – |
| CC1(C)CC[C@]2(C(=O)O[C@@H]3O[C@H](CO[C@@H]4O[C@H](CO)[C@@H](O)[C@H](O)[C@H]4O)[C@@H](O)[C@H](O[C@@H]4O[C@H](CO)[C@@H](O)[C@H](O)[C@H]4O)[C@H]3O)[C@H](O)C[C@]3(C)C(=CCC4[C@@]5(C)CC[C@H](O[C@@H]6OC[C@@H](O)[C@H](O)[C@H]6O)[C@@](C)(C(=O)O)C5CC[C@]43C)[C@@H]2C1 (stereo not given in full) | 11.4% [at 16.9 µM] | – |
| COC(=O)C1=CO[C@@H](O[C@@H]2O[C@H](CO)[C@@H](O)[C@H](O)[C@H]2O)[C@@H]2[C@@H](C(=O)OC)[C@@H](O)C(O)[C@H]12 (stereo not given in full) | -25.8% [at 28 µM] | – |
| CC1(C(=O)O)CCCC2(C)C3CCC4CC3(CCC12)CC4C(=O)O (stereo not given) | 12.6% | – |
| O=C(Cc1ccc(-c2ccccc2)cc1)NC1CCC1 | 7.02% | – |
| CC(C)S(=O)(=O)NC[C@H](C)c1ccc(NC(=O)c2cc(F)cc(F)c2)cc1 | -2.04% | – |
| CC(C)=CCc1c(O)cc2oc3cc(C)cc(O)c3c2c1C | -22.6% | – |
| C[C@]1(CO)CN(c2cc(C(=O)Nc3ccc4c(c3)-c3c(c(C(N)=O)nn3-c3ccc(F)cc3)CC4)c(Cl)cn2)C[C@@]1(C)CO | 2.83% | – |
| CC1=C(C(=O)OCc2ccccc2)C(c2ccc(-c3ccccc3)cc2)NC(=O)N1CCCCCC(=O)O (stereo not given) | -27.5% | – |

From PubChem BioAssay (NCATS)
